The list is not random: actives were taken first. Their share in the collection is about 3.5%.
FBW7 activator – human FBW7 E3 ligase activation, primary screen. 650,000 tested, 0.13% active. normalized activity (activation), % at 26.1 µM. Q969H0. AlphaScreen FBW7–phospho-cyclin E peptide binding, activator screen; in the data active = normalized activity above about 1.9%;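 note: purified mutant Fbw7 with reduced substrate affinity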
GPR151 ag – activates the human receptor GPR151; PathHunter beta-arrestin GPR151 cells, luminescence; activation, % at 11.2 µM; 650,000 tested, 1% active; in the data active = activation above about 4.9%;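 note: 0% = median of compound wells and 100% = cells with positive control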
TEAD-YAP block – TEAD-YAP interaction inhibition | inhibition, % at 9.12 µM | HEK-TIYL cells, TEAD-Gal4/YAP UAS-luciferase luminescence | 640,000 tested, 1.4% active; in the data active = inhibition above about 32%;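 note: 0% = median of test compound wells and 100% = reference inhibitor wells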
MITF inh – inhibitors of human MITF; O75030; AlphaScreen MITF homodimerization, bead proximity signal; inhibition, % at 2.6 µM; 650,000 tested, 0.91% active; AID 1259374; in the data active = inhibition above about 50%;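 note: 0% = vehicle wells with protein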
GPR151 conf act – human GPR151 activation, confirmation screen; GPR151 PathHunter beta-arrestin cells, luminescence, 90 min; % of EA-reagent control over plate median; shares compounds with GPR151 ag; AID 1508609; activation, % at 11.2 µM; 6,700 tested, under 10 active;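 active = mean percent activation across replicates above the confirmation screen cutoff of 4.91%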
GPR119 ag – GPR119 activation, counter-screen for GPR151 activators. AID 1508611. GPR119 PathHunter beta-arrestin cells, luminescence, 90 min; 0 = compound-well median, 100 = enzyme-acceptor control. activation, % at 11.2 µM. shares compounds with GPR151 ag. 6,700 tested, 0.3% active;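 active = mean percent activation in the counterscreen above 29.09%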;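 note: counterscreen on off-target GPR119 to flag nonselective hits from the GPR151 activator screen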
Target sequence (Q8TDV5 whole entry, looked up): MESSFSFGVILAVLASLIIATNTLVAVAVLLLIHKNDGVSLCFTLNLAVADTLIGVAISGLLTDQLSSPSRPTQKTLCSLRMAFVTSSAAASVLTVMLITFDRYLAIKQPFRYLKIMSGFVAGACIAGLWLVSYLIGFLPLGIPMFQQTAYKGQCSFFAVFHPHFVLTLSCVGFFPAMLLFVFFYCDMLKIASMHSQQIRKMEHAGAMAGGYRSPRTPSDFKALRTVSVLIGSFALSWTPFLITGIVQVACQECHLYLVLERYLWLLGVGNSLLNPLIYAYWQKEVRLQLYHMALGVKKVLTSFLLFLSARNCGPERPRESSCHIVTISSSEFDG
Numbers without * were called inactive; . = no result given.

SMILES	FBW7 activator	GPR151 ag	TEAD-YAP block	MITF inh	GPR151 conf act	GPR119 ag
CCCN(CCC)S(=O)(=O)c1ccc(NC(=O)CCc2ccccc2)cc1	0.1	7.6*	10.7	-2.9	0.4	-7.4
CCCOc1ccc(C2C(C(=O)OC)=CN(Cc3ccc(OC)cc3)C=C2C(=O)OC)cc1OC	0.1	-1.1	-2.7	-0.8	.	.
O=C(O)c1c(O)c2ccccc2[nH]c1=O	0.5	-1.4	2.8	8.6	.	.
CCOC(=O)N1CCC(NCCNC(=O)c2ccc(Cl)cc2)CC1	0.0	12.0*	17.1	33.2	-0.2	3.5
O=C(NC(=S)Nc1ncccc1O)c1ccccc1Br	-0.1	7.6*	-85.1	-4.2	0.0	-7.7
CCN(CC)S(=O)(=O)c1ccc(OC)c(NS(=O)(=O)c2cccc([N+](=O)[O-])c2)c1	0.1	6.2*	-0.3	24.3	0.3	4.3
COC(=O)c1ccc(NC(=O)C2CC2)cc1	0.0	6.3*	-1.4	4.7	-0.5	-5.6
Cc1cc(NC(=O)COC(=O)COc2ccc(I)cc2)no1	-0.1	-1.1	-1.8	26.5	.	.
Cc1cc(NC(=O)CSc2nc3ccsc3c(=O)n2CCc2ccc(Cl)cc2)no1	0.8	0.0	-14.8	15.5	.	.
Clc1ccccc1/C=N/Nc1nncc(-c2ccccc2)n1	-0.6	6.2*	-25.6	-6.3	0.3	0.1
COc1cccc(-n2c(CCN3C(=O)c4ccccc4C3=O)nc3ccccc3c2=O)c1	0.0	5.4*	-3.2	3.7	0.5	8.6
OCCNc1ncnc2scc(-c3ccccc3)c12	1.1	-0.2	18.6	19.9	.	.
COc1ccc(C(=O)Nc2nnc(C(C)(C)C)s2)cc1[N+](=O)[O-]	0.0	7.3*	-12.7	-6.0	-1.7	-18.0
O=C(Nc1cccc(O)c1)c1cc([N+](=O)[O-])ccc1Cl	-0.2	6.4*	15.0	-6.5	0.7	0.6
COc1ccccc1C(=O)Nc1ccc(S(=O)(=O)Nc2cccc(C)c2)cc1	0.8	-0.4	18.6	-0.8	.	.
CCOC(=O)N1CC(c2ccc3ccccc3n2)=Cc2ccccc21	0.6	2.6	-52.6	-5.5	.	.
c1ccc(Oc2cccc(OCCCCN3CCOCC3)c2)cc1	-0.3	-0.9	-3.8	29.1	.	.
COC(=O)/C(=C(/F)Sc1ccc(OC(=O)c2ccccc2)cc1C)C(F)(F)F	0.1	2.9	8.2	3.9	.	.
COc1ccc(-c2nnc3c4cc(OC)c(OC)cc4n(Cc4cccc(OC)c4)cc2-3)cc1	0.8	0.8	-1.7	5.4	.	.
COc1ccc2[nH]cc(CCNC(=O)c3ccc(Br)cc3)c2c1	0.1	9.4*	-3.4	-3.0	0.3	-6.4
CCN1CCN(c2ncnc3sc(C(=O)Nc4ccc(F)cc4)c(C)c23)CC1	-0.1	5.2*	-1.0	2.6	-0.4	6.2
O=C(O)c1ccccc1Nc1ccnc(Cl)n1	0.1	-0.5	-15.8	-3.8	.	.
CC(C)CNC(=O)C1=CC(c2ccc(F)cc2)=NS(=O)(=O)N1C	0.0	7.5*	-8.5	2.4	-0.1	-7.9
CC(=O)NC1=NC(=O)/C(=C/c2ccc(OCc3ccc([N+](=O)[O-])cc3)cc2)S1	0.2	5.0*	1.1	16.5	0.5	-4.2
CCCCCOC(=O)C1=C(C)NC2=C(C(=O)CCC2)C1c1cc(Br)c(O)c(OCC)c1 (centres undefined)	0.2	5.5*	1.5	8.8	-1.3	-3.4
SMILES	FBW7 activator	GPR151 ag	TEAD-YAP block	MITF inh	GPR151 conf act	GPR119 ag
Cc1cccc(NC(=O)NCc2noc3ccccc23)n1	0.0	5.6*	0.9	-7.0	0.2	-2.5
Cc1sc2ncnc(NCC(C)O)c2c1C (centres undefined)	0.5	4.9*	-2.4	-24.7	-0.6	3.8
FC(F)(F)c1cccc(CNc2nc(Nc3cnccn3)nc3c2ncn3-c2ccccc2)c1	0.0	-1.0	5.7	-5.1	.	.
CCCCN(CC)C(=O)NCc1noc2ccccc12	-0.1	0.2	-1.7	-20.8	.	.
COc1ccc(CCNS(=O)(=O)c2ccc3c(c2)OCCN3C)cc1OC	0.7	5.2*	-4.5	3.4	0.4	-3.7
CCN(CC)C(=O)Cn1cnc2sc(C)c(S(=O)(=O)N3CCC(C)CC3)c2c1=O	0.2	-0.4	-9.8	10.3	.	.
COc1cccc(CN(CCN(C)C)C(=O)[C@@H](Cc2ccc(-c3cn[nH]c3)cc2)NC(=O)C(C)O)c1 (some centres undefined)	-0.1	5.1*	-2.6	3.3	-0.1	-6.2
Cc1sc(NC(=O)c2ccco2)c(CN2CCN(CCO)CC2)c1C	-0.2	25.1*	14.1	0.6	0.9	1.3
O=C(CCCn1c(=S)[nH]c2cc3c(cc2c1=O)OCO3)NCc1cccc(Cl)c1	0.0	5.3*	4.9	6.0	0.4	9.2
COC(=O)C(Cc1cc(Cl)ccc1Cl)SC#N (centres undefined)	0.1	9.7*	-2.9	22.8	-1.0	-11.9
O=C(c1cn(-c2ccc(Cl)cc2)c(=O)c2ccccc12)N1CCCCC1	0.0	0.7	7.2	7.1	.	.
COc1ccc(C2C(C(C)=O)=C(C)N=c3s/c(=C/c4ccccc4)c(=O)n32)cc1 (centres undefined)	-0.1	8.8*	3.6	8.1	-0.8	-4.8
CCc1cccc(NC(=O)CCC(=O)Nc2cccc(CC)c2)c1	-0.1	7.5*	-3.0	14.3	-0.3	-15.2
CCn1c(SCC(=O)Nc2cc(OC)cc(OC)c2)nnc1-c1cccs1	1.0	5.5*	18.2	-0.6	0.1	-0.4
CCOC(=O)N1CCN(c2c(NCc3cccnc3)c(=O)c2=O)CC1	-0.1	-0.8	2.9	-5.6	.	.
O=C(CSc1nc(-c2ccccc2)nc2c1CCCC2)NCc1ccccc1	-0.2	0.1	1.3	-9.1	.	.
COc1ccccc1-n1nc(C(=O)N2CCCCC2C)c2ccccc2c1=O (centres undefined)	-0.2	0.2	1.1	-1.9	.	.
Cc1cnc(NC(=O)CN2CCC(O)(c3ccccn3)CC2)s1	-0.1	0.1	2.6	-1.4	.	.
COCC(=O)N(C)C(Cc1ccc(F)cc1)C1CCN(C(=O)CC2=CCCCC2)CC1 (centres undefined)	-0.1	0.3	-3.6	-6.5	.	.
Cc1ccc2nc(-c3ccc(N=c4oc5ccccc5cc4C(=O)Nc4ccccc4)cc3)sc2c1	0.0	0.3	-33.5	1.1	.	.
CCCC(=O)Nc1sc(C)c(CC)c1C(=O)OCC	0.0	13.4*	8.4	-4.2	0.4	-8.3
Cc1ccc(C(=O)ON2C(=O)c3ccccc3C2=O)cc1C	0.1	7.6*	-4.7	10.4	-0.3	14.7

Screens deposited in PubChem BioAssay by The Scripps Research Institute Molecular Screening Center.
